# Experimental data from PubChem BioAssay (NCATS).
# Results filed as inconclusive are left out. A number with no mark means an inactive call. The source made the active and inactive calls. The call rests on the fitted dose curve; in most records, active means well fitted inhibition curve with a large enough effect; inconclusive means small, poorly fitted or top-dose-only effect; inactive means flat fitted curve, though single readings scatter.
# System: Zika virus NS2B-NS3 protease
# Assay: Primary screen GU AMC qHTS for Zika virus inhibitors (AID 1347154);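 further: 0% = no-inhibitor control and -100% = no-enzyme control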
# Settings: Zika NS2B-NS3 unlinked protease, AMC fluorogenic substrate; series mostly up to 54.1 µM; activity change, negative = inhibition: at the top concentration
# Method in brief: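 Unlinked Zika NS2B hydrophilic domain–NS3 protease complex at 25 nM in 10 mM Tris-HCl pH 8.0, 0.01% Tween 20, with an AMC peptide substrate. Fluorescence change (340/450 nm) over 15 min at room temperature, normalized to controls, fitted to 4-parameter Hill.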
# Further: nearly all actives have a fitted effect of over 70% in size.
Structure (SMILES),"activity change, negative = inhibition",Potency
COC(=O)N1CCN(C(=O)Cc2ccc(Cl)c(Cl)c2)C(CN2CCCC2)C1 (stereo not drawn),1.01%,
CC(N)Cc1c[nH]c2ccc(OCc3cccs3)cc12 (stereo not drawn),9.9%,
CC(C)[C@@]1(NC(=O)[C@@H]2C[C@@H]3c4cccc5[nH]cc(c45)C[C@H]3N(C)C2)O[C@@]2(O)[C@@H]3CCCN3C(=O)[C@H](Cc3ccccc3)N2C1=O,1.27%,
CCCSP(=O)(OCC)SCCC,-4.09% [at 104 µM],
CN1CCC(c2c[nH]c3ccc(O)cc23)CC1,,inactive
COc1ccc2[nH]cc(CCN)c2c1,,inactive
Cc1cccc(C(C)c2cnc[nH]2)c1C (stereo not drawn),6.98%,
Cc1cc(C)cc(C(=O)OC2C[C@H]3CC[C@@H](C2)N3C)c1 (stereo partly drawn),14.8%,
CCCN(CCC)[C@@H]1CCc2cccc(O)c2C1,,inactive
N#CC(C#N)=Cc1cc(O)c(O)c(O)c1,20.1%,
CCCN(CCC)CCc1c[nH]c2ccc(C(N)=O)cc12,-7.99%,
C=C(C)[C@H]1O[C@H]2CC[C@@]3(C)[C@@](O)(CC[C@H]4[C@@H]5OC(C)(C)[C@H]6C[C@@H]7C(=C)Cc8c(Cl)cc9[nH]c(c5c9c8[C@@]76O)[C@@]43C)[C@]23O[C@@H]3[C@H]1O,21.2%,
CC(C)(C)c1cc(C=C(C#N)C#N)cc(C(C)(C)C)c1O,,inactive
CN1c2ccccc2C(NCCCCCCC(=O)O)c2ccc(Cl)cc2S1(=O)=O (stereo not drawn),-0.305%,
O=[N+]([O-])c1ccc2nc(N3CCNCC3)ccc2c1,-11.7%,
O=c1c2ccccc2[se]n1-c1ccccc1,14.3% [at 104 µM],
Cc1[nH]c2ccc(O)cc2c1CCN,,inactive
CCNC(=O)[C@H]1O[C@@H](n2cnc3c(N)ncnc32)[C@H](O)[C@@H]1O,,inactive
Oc1ccc2c3c1O[C@H]1c4[nH]c5ccccc5c4C[C@@]4(O)C(C2)N(CC2CC2)CCC314 (stereo partly drawn),3.85%,

# System: not listed separately
# Assay: Confirmatory screen GU Rhodamine qHTS for Zika virus inhibitors qHTS (AID 1347157); further: potency means the concentration at half of the fitted maximal effect;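 on activity change, negative = inhibition: plate controls were no-inhibitor wells for no effect and no-enzyme wells for full effect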
# Settings: purified enzyme assay, Rhodamine110 substrate fluorescence, 15 min; series mostly up to 114 µM; activity change, negative = inhibition: at the top concentration
# Method in brief: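 Compounds, tested up to 114 microM, were incubated for 15 minutes with 25 nM unlinked NS2B-NS3 protease at pH 8.0. Cleavage of 1.5 microM Rhodamine110 substrate was then followed by fluorescence for 15 minutes.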
Structure (SMILES),Potency,"activity change, negative = inhibition"
CCCCCOc1cc2c(cc1-c1cc(/C=C/C(=O)O)ccc1O)C(C)(C)CCC2(C)C,1.75 µM (active),
COC(=O)C1(C)CCC(O)C2(C)c3cc(O)c(C(C)C)cc3C(O)C(OC(C)=O)C12 (stereo not drawn),24.2 µM (active),
COc1c(C(C)C)cc2c(c1O)[C@@]1(C(=O)O)CCCC(C)(C)C1CC2 (stereo partly drawn),6.85 µM (active),
CCN1CC2(COC)C3[C@@H](OC)C4C1C3(C1C[C@]3(O)[C@H](OC(=O)c5ccccc5)C1[C@]4(OC(C)=O)[C@@H](O)[C@@H]3OC)[C@H](OC)C[C@H]2O (stereo partly drawn),,1.83%
